# Eya2 inh: blocks the phosphatase activity of human Eya2; Potency, µM (series often up to 76.9 µM), without a hit: at the top dose activity, negative = inhibition, most hits filed as inhibitors; recombinant Eya2, OMFP fluorescence dephosphorylation (OMFP is methylfluorescein phosphate); O00167; 0.006% of 330,000 active; further: potency means the concentration at half of the fitted maximal effect; on the % scale 0 is the no-effect control and ±100 the full control effect
# Target sequence (O00167 whole entry, looked up): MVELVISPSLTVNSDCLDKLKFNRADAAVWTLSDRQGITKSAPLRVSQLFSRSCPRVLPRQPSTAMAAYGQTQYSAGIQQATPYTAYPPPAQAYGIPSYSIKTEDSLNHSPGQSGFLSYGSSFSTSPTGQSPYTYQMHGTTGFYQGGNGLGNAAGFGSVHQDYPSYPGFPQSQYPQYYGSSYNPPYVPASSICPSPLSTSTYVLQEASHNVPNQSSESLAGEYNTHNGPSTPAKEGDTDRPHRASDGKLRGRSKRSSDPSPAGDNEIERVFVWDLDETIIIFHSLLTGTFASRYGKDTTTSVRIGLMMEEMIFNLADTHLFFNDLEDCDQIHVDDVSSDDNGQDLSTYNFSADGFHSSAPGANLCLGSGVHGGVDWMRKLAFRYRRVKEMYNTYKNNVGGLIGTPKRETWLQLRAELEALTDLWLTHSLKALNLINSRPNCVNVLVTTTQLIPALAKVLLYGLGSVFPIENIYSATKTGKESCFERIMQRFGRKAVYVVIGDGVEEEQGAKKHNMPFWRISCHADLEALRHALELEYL
#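 Eya2 (0.2 uM) preincubated 10 min at ambient with compound, then OMFP substrate added at 50 uM; 10 min reaction in 50 mM HEPES pH 7.5, 50 mM NaCl, 5 uM MgCl2, 0.05% BSA, 1 mM DTT. Fluorescence read at Ex 485/Em 525 nm.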
# D1 potentiator: human D1 dopamine receptor positive modulation | P21728 | HEK293 TREx D1 cells, calcium flux, dopamine EC20 potentiation | potentiation, % at 10 µM | 0.036% of 360,000 active | AID 504651; in the data active means potentiation above about 30%; further: 0% is about no effect
# GALK inhibitor: galactokinase (human) inhibition. 0.007% of 270,000 active. P51570. Potency, µM (titrated, usually from 57.5 µM), for inactives: at the highest dose activity change, negative = inhibition, most hits filed as inhibitors. Purified GALK, Kinase-Glo residual ATP luminescence; further: potency means the concentration at half of the fitted maximal effect; on the % scale 0 is the no-effect control and ±100 the full control effect
#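 Kinase-Glo Plus luminescence measured ATP left after a 1 h room-temperature reaction. The reaction used 5 nM GALK, 100 uM galactose and 35 uM ATP at pH 8.0 (20 mM HEPES, 5 mM MgCl2, 60 mM NaCl, 1 mM DTT, 0.01% BSA).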
# D1 antag: blocks dopamine activation of the human D1 receptor. P21728. HEK293 TREx D1 cells, calcium flux, dopamine EC80; active compounds read low. activity change, negative = inhibition, % at 10 µM. 3.2% of 360,000 active; in the data active means activity change below about -30%; further: on the % scale 0 is the no-effect control and ±100 the full control effect
#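 HEK293 T-REx cells expressing inducible, force-coupled D1 receptor; no-wash Ca dye, 30–90 min RT. Cmpd → 180 s read at 1 Hz → EC80 DA → 180 s read.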
# USP2a block: USP2a (human) protease inhibition. Potency, µM (titrated, usually from 38.3 µM), inactives show at the top dose activity change, negative = inhibition, usual class: inhibitors. O75604. 0.01% of 330,000 active. USP2 core, Ub-CHOP2 coupled fluorogenic reporter, 485/531;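 further: potency means the concentration at half of the fitted maximal effect; plate controls were DMSO wells for no effect and full inhibition by NEM control for full effect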
#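 Cell-free coupled assay: 10nM USP2 core preincubated 30min RT with compound in Tris-HCl pH 8.0/CaCl2/CHAPS buffer, then 25nM Ub-CHOP2 and 25nM reporter substrate; fluorescence (Ex 485/Em 531) read after 60min RT, normalized to NEM inhibition, concentration-response curves fitted.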
# D1 agonist: activates the human D1 dopamine receptor | P21728 | HEK293 T-REx D1 cells, calcium flux, agonist mode | activation, % at 2 µM | 1% of 360,000 active; in the data active means activation above about 30%; further: 0% is about no effect
#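 Agonism was scored from calcium flux recorded over 180 s (1 read/s) after pintool compound addition, following a 10-cycle baseline. Cells were inducible force-coupled HEK293 TREx D1, plated overnight at 30 C and loaded with no-wash calcium dye.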
# * marks the source's active call; other numbers are inactive results; ? = inconclusive; · = no result shown; ! = a repeat was not active. In the library only some 3.9% were active in any assay of this set; here they are far more common. Unless noted, the call rests on the fitted dose curve; in most records, active means well fitted inhibition curve with a large enough effect; inconclusive means small, poorly fitted or top-dose-only effect, or effect the other way; inactive means flat fitted curve, though single readings scatter.
SMILES,Eya2 inh,D1 potentiator,GALK inhibitor,D1 antag,USP2a block,D1 agonist
CCCCCCCCCCOC(=O)Cn1c(COc2ccc(Cl)cc2)[n+](C)c2ccccc21,-16%,-12,-2%,-42*,?,137*
Cc1cccc(-n2cc(-c3ccccc3)c3c(=O)[nH]cnc32)c1,-2%,-8,0%,-45*,3%,-1
CCOc1cc(-c2nc(-c3ccc(-c4ccc(OC)cc4)nc3OC)no2)cc(OCC)c1OCC,·,-3,·,9,·,0
COc1cc(OC)c(NC(=O)Cn2c(SCc3ccccc3F)nc3cccnc32)cc1Cl,·,-1,·,-22,·,2
CCCCOc1c(Cl)cc(C(=O)N(Cc2ccc(C)o2)C2CCS(=O)(=O)C2)cc1Cl (configuration not stated),·,6,·,3,·,23
CCN(CC)c1ccc(/C=C/C(=O)c2ccc(Br)cc2)cc1,?,-8,0%,-67*,?,425*
C/C(=N\NC(=O)c1cc(-c2ccc(Br)s2)[nH]n1)c1ccncc1,0%,-1,10%,0,1%,3
CC(=O)N1CCc2c(sc3c2c(=O)n(CCc2ccccc2)c(=O)n3Cc2ccc(Cl)cc2)C1,·,-6,·,15,·,6
CCC(Oc1ccc(F)cc1)C(=O)Nc1nc2c(s1)CCCC2 (configuration not stated),·,2,·,-4,·,9
Oc1ccc(Nc2nc(N3CCCC3)c3ccccc3n2)cc1,-3%,-10,-2%,-40*,0%,1
CCn1nc(C(=O)Nc2ccc(Cl)c(S(=O)(=O)N3CCOCC3)c2)c2ccccc2c1=O,-30%,-4,·,-37*,0%,4
O=C(NCCSCc1c(F)cccc1Cl)c1ccco1,-2%,-10,2%,-33*,9%,12
CC1c2ccccc2SC(CCCN(C)C)c2ccccc21 (configuration not stated),-3%,-1,·,-48*,2%,48*
Clc1ccc(N/N=C/c2cccnc2)cc1,4%,-1,2%,21,-3%,0
CCC(=O)c1ccccc1OCCCn1cncn1,-1%,-8,0%,-31*,2%,1
COc1ccc(NC(=O)CSC2=Nc3ccccc3C3=NC(CCC(=O)NCc4cccs4)C(=O)N23)cc1 (configuration not stated),·,-3,·,-2,·,1
O=C(NCCc1ccccc1)c1ccc(CSc2nc3ccncc3n2Cc2cccc(F)c2)cc1,·,7,·,-35*,·,59*
C#CCNC(=O)C1=C[C@H](C2CCCCC2)C[C@H](OCc2ccc(CO)cc2)O1,-5%,-4,1%,-35*,3%,9
Cc1ccc(C(=O)NC(=S)N2CCN(c3ccccc3F)CC2)cc1,7%,-4,·,-42*,2%,1
CC(C)(C)c1ccc(C(=O)N2CCN(C(=O)c3ccco3)CC2)cc1,6%,-3,0%,-30*,2%,5
COc1ccccc1-c1nc(-c2ccc(Br)o2)no1,-4%,1,2%,-35*!,-7%,4
CC(OC(=O)c1cc(Br)ccc1O)C(=O)NC1(C#N)CCCCC1 (configuration not stated),15%,-7,·,-13,-1%,36*
COc1ccc(CC(=O)N2CCc3cc(OC)c(OC)cc3C2COc2ccc(F)cc2)cc1 (configuration not stated),·,1,·,1,·,8
COc1ccc(/C=C(/C#N)C(=O)Nc2ccc(C)cc2C)cc1C(=O)O,2%,3,-3%,-35*,-6%,-1
Cc1cccc(OC2CCN(Cc3c(C(=O)N4CCCC4)nc4ccccn34)CC2)c1,-4%,-1,4%,-44*,1%,7
SMILES,Eya2 inh,D1 potentiator,GALK inhibitor,D1 antag,USP2a block,D1 agonist
CCOc1ccc(C(=O)Nc2cccc3ncccc23)cc1Cl,-3%,-7,4%,-30*,0%,5
Fc1ccc(-c2onc3ccc(C4OCCO4)cc23)cc1,10%,-1,4%,-56*,9%,0
Cc1nnsc1SC(C)C(=O)O (configuration not stated),2%,-6,2%,-50*,1%,5
COc1ccc(C(CNC(=O)c2ccc(-n3cnnn3)cc2)N2CCOCC2)cc1 (configuration not stated),5%,-8,3%,-47*,-2%,1
CCN(C(=O)CCc1nc(-c2ccc(C)cc2)no1)c1cc(C)ccc1C,·,-2,·,-21,·,17
CN(C)c1ccc(CNC(=O)c2ccc(Cn3c(SCc4ccccc4)nc4cccnc43)cc2)cc1,·,-4,·,1,·,1
COc1ccc(S(=O)(=O)NCCSc2ccc(C)cc2)cc1OC,6%,-7,-2%,-21,-2%,14
CCCCC(=O)Nc1nc2c(OC)cc([N+](=O)[O-])cc2s1,-3%,-8,-3%,-34*,1%,2
Oc1ccccc1C1C=C(c2ccc3c(c2)OCO3)NC(c2ccc(F)c(Br)c2)N1 (configuration not stated),·,6,·,3,·,10
COc1ccc(N2CCN(C(=O)C(CC(C)C)NS(=O)(=O)c3ccc4nc(C)sc4c3)CC2)cc1 (configuration not stated),·,3,·,5,·,1
COc1ccc(Cn2c(CCC(=O)Nc3cc(OC)c(OC)c(OC)c3)nc3cccnc32)cc1,·,-2,·,-47*,·,4
Cc1nc2scc(C)n2c(=O)c1S(=O)(=O)Nc1cccc(O)c1,·,-5,·,-48*,·,4
O=C(Nc1ccccc1Cc1ccccc1)c1ccccc1NS(=O)(=O)c1ccc(Cl)s1,11%,-7,1%,-60*,-1%,28
Fc1ccc(SCCc2ccncc2)cc1,-20%,-10,2%,-34*!,3%,9
CCN1C=CC2=C(C#N)C(N)C(C#N)(C#N)C(c3ccccc3C(F)(F)F)C2C1 (configuration not stated),2%,-6,-2%,12,13%,34*
Cc1ccc2c(c1)-c1nc(-c3ccc4c(c3)NC(=O)CO4)cc(-c3ccc(Cl)cc3)c1CO2,·,-2,·,8,·,-1
O=C(CN1C(=O)NC2(CCCCCC2)C1=O)c1ccc(F)cc1,-19%,-2,·,-49*,1%,-2
COc1ccc(-n2ncc(C(=O)Nc3cccc(C(F)(F)F)c3)c2C2CCN(C(=O)OC(C)(C)C)CC2)cc1,·,-3,·,-6,·,5
CC(=O)c1c(C)[nH]c(C(=O)NC(C)c2ccccc2)c1C (configuration not stated),6%,-6,1%,-33*,-1%,3
COCCCN=C1NN=C(c2cc(C)n(-c3ccccc3F)c2C)CS1,20%,5,0%,-32*,0%,33*

# Screens deposited in PubChem by National Center for Advancing Translational Sciences (NCATS).
